Compounds with a hit are over-represented: about 5.7% of the library has one in this group of screens.
BAZ2B block = qHTS Assay for Inhibitors of BAZ2B | Bromodomain adjacent to zinc finger domain protein 2B (Homo sapiens), Q9UIF8 | AlphaScreen BAZ2B-H3K14Ac peptide displacement | Potency, µM (top dose mostly 114 µM), inactives show top-dose activity change, negative = inhibition, actives largely listed as inhibitors | 4.4% of 360,000 active | AID 504333, 2011; also: potency is read from the fitted curve at half-maximal effect; % is scaled to controls: 0 for no effect and ±100 for the full control effect; nearly all actives have a fitted effect of over 60% in size
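Compounds, titrated to a top concentration of 110 uM, were incubated 30 min at room temperature with preformed BAZ2B/acetyl-K14 H3 peptide complex (50 nM each). Proximity signal was measured by AlphaScreen after 20 min with beads.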
HP1b binding inh = HTS for Inhibitors of HP1-beta Chromodomain Interactions with Methylated Histone Tails; Chromobox protein homolog 1 (Homo sapiens), P83916; AlphaScreen HP1-beta / biotin-H3K9me3 peptide binding; 0.56% of 390,000 active; Potency, µM (titrated, usually from 114 µM), for the others: at the highest dose activity change, negative = inhibition, usual class: inhibitors; also: potency is read from the fitted curve at half-maximal effect; nearly all actives have a fitted effect of over 70% in size
Target sequence (P83916 whole entry, looked up): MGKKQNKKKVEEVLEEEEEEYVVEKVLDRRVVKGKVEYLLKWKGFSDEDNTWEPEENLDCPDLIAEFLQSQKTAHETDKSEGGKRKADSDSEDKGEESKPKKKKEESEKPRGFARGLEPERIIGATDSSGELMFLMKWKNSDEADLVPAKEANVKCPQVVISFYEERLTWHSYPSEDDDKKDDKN
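AlphaScreen: HP1-beta (50 nM) preformed 30 min with biotin-H3(1-18)K9me3 peptide (50 nM) in PBS pH 7.4, 0.01% Tween-20. Compound added for 30 min at RT, then streptavidin donor/nickel chelate acceptor beads (10 ug/mL) for 30 min.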
JMJD2A Tudor inh = qHTS Assay for Inhibitors of JMJD2A-Tudor Domain | Lysine-specific demethylase 4A (Homo sapiens), O75164 | AlphaScreen JMJD2A-Tudor / H3K4me3 peptide binding | Potency, µM (doses to about 114 µM), for inactives: top-dose activity change, negative = inhibition, hits mostly inhibitors | 4.4% of 390,000 active | AID 504339, 2011; also: potency is read from the fitted curve at half-maximal effect; % is scaled to controls: 0 for no effect and ±100 for the full control effect; nearly all actives have a fitted effect of over 50% in size
L3MBTL1 inh = qHTS Assay for the Inhibitors of L3MBTL1 | Lethal(3)malignant brain tumor-like protein 1 (Homo sapiens), Q9Y468 | 0.66% of 230,000 active | AlphaScreen L3MBTL1–H3K9me1 peptide binding | Potency, µM (titrated, usually from 57.1 µM), for inactives: at the top dose activity, negative = inhibition, hits mostly inhibitors; also: potency is read from the fitted curve at half-maximal effect; % is scaled to controls: 0 for no effect and ±100 for the full control effect; nearly all actives have a fitted effect of over 60% in size
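Displacement of a biotinylated histone H3(1-15) peptide monomethylated at Lys9 (75 nM) from L3MBTL1 (50 nM) was measured by AlphaScreen after a 30 min room-temperature compound incubation; cefsulodin titration served as intraplate control.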
JMJD2E inh-1 = qHTS Assay for Inhibitors of Human Jumonji Domain Containing 2E (JMJD2E). Lysine-specific demethylase 4E (Homo sapiens), B2RXH2. JMJD2E catalytic domain, FDH-coupled NADH fluorescence. Potency, µM (top dose mostly 57.1 µM), for inactives: top-dose activity change, negative = inhibition, hits mostly inhibitors. 1.6% of 230,000 active. AID 2147, 2009; active = well fitted inhibition curve with a large enough effect, not every such curve was filed as active; inconclusive = small, poorly fitted or top-dose-only effect, or another doubt; inactive = no such curve, though single readings can be large or run the other way;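 also: potency is read from the fitted curve at half-maximal effect; 0% = wells with enzyme and -100% = buffer wells without enzyme; nearly all actives have a fitted effect of over 50% in size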
PI5P4Ka inh = qHTS for Inhibitors of phosphatidylinositol 5-phosphate 4-kinase (PI5P4K). max response, %. AID 652105, 2013. Phosphatidylinositol 5-phosphate 4-kinase type-2 alpha (Homo sapiens), P48426. PI5P4Kalpha enzyme, ADP-Glo luminescence, 60 min; hits give low values. 1.2% of 330,000 active; active = max response of -50% or lower; inconclusive = between -30% and -50%; inactive = -30% or higher; also: value at the top dose of about 77 µM; % is scaled to controls: 0 for no effect and ±100 for the full control effect
Target sequence (P48426 whole entry, looked up): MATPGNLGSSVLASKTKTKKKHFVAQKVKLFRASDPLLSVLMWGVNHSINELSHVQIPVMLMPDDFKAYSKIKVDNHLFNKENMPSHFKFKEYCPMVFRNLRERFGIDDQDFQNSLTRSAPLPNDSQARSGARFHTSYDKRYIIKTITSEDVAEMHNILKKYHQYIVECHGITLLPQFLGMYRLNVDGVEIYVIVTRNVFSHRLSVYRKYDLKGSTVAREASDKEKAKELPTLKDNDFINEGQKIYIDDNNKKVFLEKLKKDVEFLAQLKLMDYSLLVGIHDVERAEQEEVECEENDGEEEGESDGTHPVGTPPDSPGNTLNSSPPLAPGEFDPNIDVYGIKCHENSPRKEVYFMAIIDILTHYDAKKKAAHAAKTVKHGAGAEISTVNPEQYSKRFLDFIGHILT
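Luminescence from ADP-Glo served as readout of PI5P4Kalpha activity in a qHTS format. Reaction: enzyme, substrate, compound, ATP at 5 microM final, 60 min at RT.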
12-hLO cuvette = Cuvette-Based Assay for Inhibitors of 12-hLO (12-human lipoxygenase): 8HQ Series - Round 1; shares compounds with BAZ2B block; purified 12-hLO, cuvette UV 234 nm product formation; Potency, µM, usual class: inhibitors; 60% of 35 active; AID 2163, 2009;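 active = compounds that slowed 12-hLO product formation enough to yield a measured IC50 potency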
JMJD2E inh-2 = Inhibitors of Human Jumonji Domain Containing 2E (JMJD2E): 8HQs - Round 1; shares compounds with BAZ2B block; JMJD2E demethylase, FDH-coupled NADH fluorescence (FDH is formaldehyde dehydrogenase); Potency, µM (highest dose often 57 µM), for inactives: top-dose activity, negative = inhibition, hits mostly inhibitors; 89% of 130 active; AID 493212, 2011
ME-1 growth = qHTS Assay for Compounds Blocking the Interaction Between CBF-beta and RUNX1 for the Treatment of Acute Myeloid Leukemia: ME-1 cellular proliferation; ME-1 cell proliferation, ATP luminescence, 48 h; 20% of 140 active; Potency, µM (series often up to 56.1 µM), without a hit: at the top dose activity change, negative = inhibition, actives largely listed as inhibitors; shares compounds with BAZ2B block
Numbers without * were called inactive; i = inactive; ? = inconclusive; / = not tested or not shown; [ ] = dose if it differs, or a comment. Unless noted, calls follow the shape of the dose curve; as a rule, active = well fitted curve in the direction sought with a large enough effect; inconclusive = small, poorly fitted or top-dose-only effect, or another doubt; inactive = no such curve, though single readings can be large; an effect the other way counts as inactive or inconclusive.

SMILES | BAZ2B block | HP1b binding inh | JMJD2A Tudor inh | L3MBTL1 inh | JMJD2E inh-1 | PI5P4Ka inh | ME-1 growth | others
Cc1c(Cl)cccc1NC(=O)Cn1c(=O)n(Cc2ccco2)c(=O)c2oc3ccccc3c21 | -19% | 24% | -8% | / | / | / | /
Cc1cc(=O)oc2c(CN3CCN(CCO)CC3)c(O)ccc12 | -4% | 55% | -10% | 7% | / | 1 | /
CC1CCN(C(=O)Cn2cc(SCC(=O)Nc3ccccc3C(F)(F)F)c3ccccc32)CC1 | 3% | 43% | -29% | / | / | / | /
CCCCCCCCCCCCCCCCCCOC[C@H](COP(=O)([O-])OCC[N+](C)(C)C)OC | / | / | / | / | -9% | / | 16%
O=S(=O)(c1ccccc1)c1nnn2c1nc(NCc1ccccc1)c1sccc12 | -18% | 29% | -10% | / | / | / | /
CNC(=O)c1oc(-c2ccccc2)nc1C | -14% | 45% | -16% | 8% | 1% | 0 | /
CC(=O)NC(c1cc(Cl)c2cccnc2c1O)C1CC1 (centres undefined) | 32µM* | 84% | ? | -3% | / | / | / | 12-hLO cuvette=3µM*;JMJD2E inh-2=18µM*
Cc1ccc(CNC(=O)c2cc3c(=O)n4cccc(C)c4nc3s2)cc1 | ? | 28% | -14% | / | / | / | /
CN1C(=O)C2(c3ccccc31)N(C)CC(c1ccccc1)C21SC(=S)N(Cc2ccco2)C1=O (centres undefined) | 5% | -14% | ? | -2% | 6% | / | /
CCc1ccc(NC(=O)[C@H](C)NC(=O)C2CCN(C(=O)[C@@H](N)C(C)C)CC2)cc1 | -16% | 33% | -3% | / | / | -2 | /
CC1Cc2ccccc2N1CC(=O)Nc1ccc(N2CCOCC2)cc1 (centres undefined) | ? | -9% | ? | ? | -2% | -1 | /
O=C(O)c1cccc2c1-c1ccc(Cl)cc1C2=O | / | 38% | -15% | / | / | 3 | /
O=[N+]([O-])c1c(C(Cl)Cl)nn(-c2ccccc2)c1N1CCCC1 | 13µM* | ? | 25µM* | ? | 1% | / | -9%[25.6 µM]
Cc1c(N=Nc2ccc(O)cc2)c(=O)n(-c2ccccc2)n1C | ? | 14% | -22% | ? | 1% | 3 | /
COc1ccc(NC(=O)c2oc3ccc(S(=O)(=O)N(C)C4CCCCC4)cc3c2C)cc1Cl | -2% | 14% | -12% | / | / | / | /
N#CC/C(N)=N/Nc1nc2ccccc2nc1Cc1ccccc1 | -16% | -5%[57 µM] | ? | / | / | -3 | /
CC(=O)NC(c1cc(F)c2cccnc2c1O)C(C)C (centres undefined) | 79µM* | / | / | -20% | / | / | / | 12-hLO cuvette=i;JMJD2E inh-2=20µM*
O=C(CSc1ccc(-c2ccccn2)nn1)NCc1ccccc1 | 18µM* | 2% | ? | / | ? | 2 | -18%
COc1cc(C(C(=O)NC2CCCC2)N(Cc2ccco2)C(=O)c2snc(C(N)=O)c2N)cc(OC)c1OC (centres undefined) | 2% | 11% | -9% | / | / | 8 | /
CC1(C(=O)O)CCCN1C(=O)c1ccc(Cl)cc1Cl (centres undefined) | / | / | / | / | / | 7 | /
O=C(NCCc1ccccc1)c1cccc(Br)n1 | / | / | / | / | / | / | -13%
C=C1c2cccc(O)c2C(O)=C2C(=O)[C@]3(O)C(O)=C(C(N)=O)C(=O)[C@@H](N(C)C)[C@@H]3[C@@H](O)[C@H]12 | 3.5µM* | -8% | 7.1µM* | 0.89µM* | ? | -58* | -24%
CCOC(=O)N1CCN(C(=O)c2cc(OC)c(OC)c(OC)c2)CC1 | -4% | 37% | 7% | -1% | / | -1 | /
NC(=O)c1ccsc1NC(=O)COC(=O)COc1ccccc1F | 0% | 21% | -8% | 6% | 10% | -26 | /
COc1ccccc1C1C2C(=O)N(c3ccccc3)C(=O)C2ON1c1ccccc1 (centres undefined) | -3% | 22% | -21% | / | 2% | 0 | /
COc1ccc(CN(C(=O)Cc2coc3ccc(C)cc23)C2CCS(=O)(=O)C2)cc1 (centres undefined) | -9% | 2% | -32% | / | / | / | /
Cc1ccc(C)c(NC(=S)N(CCN(C)C)C(C)c2ccccn2)c1 (centres undefined) | / | 33% | -6% | / | -22% | -6 | -4%[25.6 µM]
CC(=O)NC(C)c1cc(F)c2cccnc2c1O (centres undefined) | 22µM* | 37% | 79µM* | ? | / | / | / | 12-hLO cuvette=i;JMJD2E inh-2=23µM*
CC(=O)NC(c1cc(Cl)c2cccnc2c1O)C(C)C (centres undefined) | 79µM* | 32% | ? | -12% | / | / | / | 12-hLO cuvette=2.6µM*;JMJD2E inh-2=23µM*

Screening data (PubChem BioAssay)
